This is an account of results in PubChem BioAssay.

Assay [1] can be described thus: inhibitors of TNFa-induced NFkB p65 translocation, primary screen, imaging, HUVEC, MLSMR starter and 10KST1 sets (AID 438;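 active = inhibition above 20% together with a positive visual image hit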;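 also: compound added about 3h40 before a 20 min TNFalpha stimulation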;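 as to inhibition: signal is the nuclear over cytoplasmic p65 intensity ratio per well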). Conditions: HUVEC TNFa-induced p65 nuclear translocation; cell count: measured here: nuclei count (cytotoxicity indicator), at 2.08 µM; inhibition: at 2 µM, stronger effect = higher value, 0% TNFa-plus-vehicle, 100% no-TNFa wells.
A short description of assay [2]: reduction of polyQ htt aggregates in cells – imaging, exon1htt(103Q)mCFP cells, high-content imaging, primary screen (AID 483;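 active = visual image review flags a hit and inhibition of aggregation exceeds 20%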;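 also: compound exposure lasted 3 days before fixation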;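 as to nuclei count: percent of the per-plate median nuclei count of sample wells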). As to conditions: exon1htt(103Q)mCFP cell line, aggregate imaging, at 2 µM; inhibition of aggregation: stronger effect = higher value; nuclei count: measured here: cell count, toxicity.
Assay [3] in a line: endothelial E-selectin expression blockers – imaging, HUVEC, immunofluorescence, MLSMR starter and 10KST1 sets, primary screen (AID 487;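 active = visually confirmed hit in the image check and inhibition above 20%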;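 as to inhibition: signal is fraction of cell area covered by stained E-selectin grains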;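 as to nuclei count: 100% = median nuclei count of all wells on the same plate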). As to conditions: HUVEC TNFalpha-induced E-selectin immunofluorescence imaging, at 2 µM; inhibition: stronger effect = higher value; nuclei count: measured here: cell number, toxicity.
For assay [4], the target named is Voltage-gated potassium channel subunit beta-2 (Rattus norvegicus) (UniProt P62483). The assay is described as follows: inhibitors of rat Kvbeta2 reductase activity – biochemical, NADPH fluorescence, primary screen (AID 622;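 active = fluorescence slope higher than the sample average by over 3 SD, cut at about -0.22 in these data, passing the limit was not always enough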;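 also: slope of raw intensity against log time taken from 70 to 1610 s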). Conditions: recombinant KvBeta, 4-cyanobenzaldehyde reduction, at 10 µM, stronger effect = higher value.
Sequence of Voltage-gated potassium channel subunit beta-2 (Rattus norvegicus) (P62483 whole entry, looked up): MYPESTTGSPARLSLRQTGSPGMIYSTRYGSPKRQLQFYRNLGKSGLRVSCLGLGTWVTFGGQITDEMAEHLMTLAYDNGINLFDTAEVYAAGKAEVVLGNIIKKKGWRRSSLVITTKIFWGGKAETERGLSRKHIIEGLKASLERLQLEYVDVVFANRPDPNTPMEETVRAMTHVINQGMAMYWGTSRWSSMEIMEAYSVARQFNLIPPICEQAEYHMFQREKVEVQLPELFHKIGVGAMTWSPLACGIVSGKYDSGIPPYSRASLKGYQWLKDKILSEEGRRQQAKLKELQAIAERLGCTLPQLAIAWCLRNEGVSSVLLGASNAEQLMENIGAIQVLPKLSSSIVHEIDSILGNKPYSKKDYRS
The target is the same in assay [5]. The assay is described as follows: enhancers of rat Kvbeta2 NADPH turnover – biochemical, NADPH fluorescence, primary screen (AID 623;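 active = NADPH fluorescence slope more negative than the mean of all samples by about 3 SD, 99.7% confidence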;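 also: fluorescence intensity change per second fitted from 20 to 320 s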). Conditions: Recombinant KvBeta, NADPH fluorescence decrease slope, 10 min; at 10 µM; stronger effect = lower value.
The target of assay [6] is Alpha-2C adrenergic receptor (Homo sapiens) (UniProt P18825). The assay can be described thus: compounds altering alpha2C-coupled GIRK flux – cell-based, HEK293 alpha2C/GIRK1/2, thallium flux, primary screen (AID 624).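 Also: slope of fluorescence ratio to pre-addition baseline per second over 15 to 24 s.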 Conditions: thallium flux BTC fluorescence, at 10 µM, actives lie on both sides.
Sequence of Alpha-2C adrenergic receptor (Homo sapiens) (P18825 whole entry, looked up): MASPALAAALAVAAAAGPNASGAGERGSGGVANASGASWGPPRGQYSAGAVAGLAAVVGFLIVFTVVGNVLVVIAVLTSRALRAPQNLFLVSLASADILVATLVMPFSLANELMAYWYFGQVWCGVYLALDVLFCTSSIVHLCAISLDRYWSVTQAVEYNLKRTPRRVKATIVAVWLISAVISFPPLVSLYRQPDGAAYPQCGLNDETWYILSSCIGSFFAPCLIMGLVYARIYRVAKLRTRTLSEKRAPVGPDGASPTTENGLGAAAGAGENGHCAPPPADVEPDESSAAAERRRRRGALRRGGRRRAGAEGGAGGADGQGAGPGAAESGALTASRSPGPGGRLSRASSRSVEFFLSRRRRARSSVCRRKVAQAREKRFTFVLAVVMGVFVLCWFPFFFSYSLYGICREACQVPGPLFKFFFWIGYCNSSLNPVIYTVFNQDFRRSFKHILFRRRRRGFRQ
Assay [7] is described as follows: blockers of RIG-like receptor reporter activation – cell-based, Sendai virus stimulus, luciferase, 10K MLSCN set, TLR/RLR signaling modifier project, primary screen (AID 602276;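 active = inhibition at or above 50% at 10 µM; inactive = inhibition below 50%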;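 also: firefly luciferase from ISG56 promoter only with Renilla not read in this screen; 0% = Sendai virus plus DMSO and 100% = medium plus DMSO without virus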). Conditions: HEK293 RL24 IRF3 luciferase reporter, at 10 µM, stronger effect = higher value. (Reporter assays use an easily measured gene product as a stand-in for the process of interest.)
Assay [8] in a line: TLR3 IRF3 reporter activation blockers – cell-based, poly I:C stimulus, luciferase, 10K MLSCN set, primary screen (AID 602277;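 active = inhibition of the reporter signal at or above 50%; inactive = inhibition below 50%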). Conditions: HEK293-TLR3 RL24 IRF3 luciferase reporter, at 10 µM, stronger effect = higher value.

Active and inactive are the calls of the source.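 The calls were made as follows, unless noted: active = fluorescence slope after compound addition differing from the mean of all screened samples at 99.7% confidence, in either direction; inactive = the rest.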

Regarding `O=C1COc2ccc(C(=O)COC(=O)CCc3ccc(S(=O)(=O)N4CCOCC4)cc3)cc2N1`, the cell count in assay [1] worked out at 410. Besides, the inhibition (in general, the relative decrease from the control value, in per cent) in assay [1] is -1.9% (inactive); in assay [3], -119% (inactive); in assay [7] it was 4.84% (inactive); in assay [8], 23.5% (inactive). Moreover, in assay [2], the inhibition of aggregation is 12.6% (inactive). Besides, the figures for the nuclei count in assay [2] and in assay [3] were 90.4% and 104%, respectively. Also, the fluorescence slope in assay [4] was -0.37 (inactive). Further, the NADPH fluorescence slope in assay [5] was -5.9e-05 (inactive). The slope in assay [6] is 0.00618 (inactive).
For `CC(C)OC(=O)CSc1nnc(-c2cccnc2)n1Cc1ccccc1`, the cell count in assay [1] worked out at 706. For the same molecule, the inhibition was -16.4% (inactive) in assay [1], 5.1% (inactive) in assay [3], 8.88% (inactive) in assay [7] and 10.9% (inactive) in assay [8]. For the same molecule, in assay [2], the inhibition of aggregation is 8.1% (inactive). In addition, the nuclei count in assay [2] stood at 88.7%; in assay [3], 98.8%. Besides, in assay [4], the fluorescence slope is -0.356 (inactive). Also, the NADPH fluorescence slope in assay [5] was -4.8e-05 (inactive). Also, the slope in assay [6] is 0.00509 (inactive).
Consider `Cc1cc(C(F)F)n2nc(C(=O)Nc3ccc(S(=O)(=O)N4CCCCCC4)cc3)nc2n1`, for which the cell count in assay [1] was 602. Moreover, the inhibition was -6.2% (inactive) in assay [1], -59.4% (inactive) in assay [3], 17.7% (inactive) in assay [7] and 22.1% (inactive) in assay [8]. In addition, the inhibition of aggregation in assay [2] was 9.9% (inactive). For the same molecule, the nuclei count in assay [2] was 85.5%; in assay [3], 96.2%. The fluorescence slope in assay [4] is -0.566 (inactive). In assay [5], the NADPH fluorescence slope was 2.4e-05 (inactive). The slope in assay [6] is 0.00419 (inactive).
Consider `O=C(c1ccc(Br)o1)N(Cc1ccccc1)c1ccccn1`, for which, in assay [1], the cell count came out at 386. Besides, the inhibition in assay [1] was -5.9% (inactive); in assay [3], 5.4% (inactive); in assay [7], 5.65% (inactive); in assay [8], -0.317% (inactive). The inhibition of aggregation in assay [2] was 13.3% (inactive). Besides, the nuclei count in assay [2] was 102%; in assay [3] it was 107%. Further, the fluorescence slope in assay [4] is -0.43 (inactive). Besides, in assay [5], the NADPH fluorescence slope is 5.2e-05 (inactive). In addition, the slope in assay [6] was 0.00529 (inactive).
Consider `CC(C)CC(=O)N1CCN(S(=O)(=O)c2ccc(F)cc2)CC1`, for which the cell count in assay [1] worked out at 662. Further, the inhibition was 7.7% (inactive) in assay [1], 34.7% (inactive) in assay [3], -4.5% (inactive) in assay [7] and -11.7% (inactive) in assay [8]. In addition, the inhibition of aggregation in assay [2] is -7.6% (inactive). The nuclei count was determined as 105% in assay [2] and 86.5% in assay [3]. In addition, in assay [4], the fluorescence slope was -0.401 (inactive). Also, in assay [5], the NADPH fluorescence slope was 2e-05 (inactive). Further, the slope in assay [6] is 0.00623 (inactive).
Turning to `Cc1ccc(OC(=O)CCC(=O)OCCCC(F)(F)C(F)(F)F)cc1`, the cell count in assay [1] was 403. Besides, the inhibition in assay [1] is -3% (inactive); in assay [3], 4.5% (inactive); in assay [7] it was 3.53% (inactive); in assay [8] it was 21.1% (inactive). Also, the inhibition of aggregation in assay [2] was 4.9% (inactive). For the same molecule, the nuclei count turned out to be 103% in assay [2] and 92.5% in assay [3]. In addition, the fluorescence slope in assay [4] was -0.382 (inactive). Further, in assay [5], the NADPH fluorescence slope was -5.9e-05 (inactive). For the same molecule, in assay [6], the slope is 0.00733 (inactive).
`COc1cccc(CN=CC2=C(O)CC(C)(C)CC2=O)c1OC`: in assay [1], the cell count was 326. The inhibition is -18.3% (inactive) in assay [1], -1.5% (inactive) in assay [3], 1.64% (inactive) in assay [7] and 3.58% (inactive) in assay [8]. In addition, in assay [2], the inhibition of aggregation is -1.8% (inactive). The nuclei count in assay [2] was determined as 99.6%; in assay [3] it was 111%. The fluorescence slope in assay [4] was -0.468 (inactive). Besides, the NADPH fluorescence slope in assay [5] was 9.7e-05 (inactive). The slope in assay [6] is 0.00629 (inactive).
With `OC(CN1CCOCC1)Cn1c(-c2cccc(Cl)c2)nc2ccccc21` (centres undefined), in assay [1], the cell count was determined as 500. Also, the inhibition is -2.9% (inactive) in assay [1], -39.6% (inactive) in assay [3], 10.2% (inactive) in assay [7] and 32.2% (inactive) in assay [8]. Also, the inhibition of aggregation in assay [2] is -7.7% (inactive). For the same molecule, the nuclei count worked out at 108% in assay [2] and 112% in assay [3]. In addition, the fluorescence slope in assay [4] is -0.598 (inactive). The NADPH fluorescence slope in assay [5] was 1.9e-05 (inactive). The slope in assay [6] is 0.00704 (inactive).
For `Cc1ccnc(NC(=O)C2CCCN(S(=O)(=O)c3cnc[nH]3)C2)c1` (centres undefined), the cell count in assay [1] turned out to be 526. Moreover, the inhibition is -2.4% (inactive) in assay [1], -81.7% (inactive) in assay [3], -13.6% (inactive) in assay [7] and 7.28% (inactive) in assay [8]. Moreover, in assay [2], the inhibition of aggregation was 39.4% (active). Moreover, the nuclei count in assay [2] came to 84.3%; in assay [3] it was 110%. In addition, the fluorescence slope in assay [4] was -0.564 (inactive). The NADPH fluorescence slope in assay [5] was -2.6e-05 (inactive). The slope in assay [6] was 0.00685 (inactive).
For the molecule `O=C1CCCc2c1nn(-c1ccccc1)[n+]2[O-]`, in assay [1], the cell count was 563. For the same molecule, the inhibition in assay [1] is 7.1% (inactive); in assay [3], -32.5% (inactive); in assay [7] it was 2.04% (inactive); in assay [8] it was 5.41% (inactive). Also, in assay [2], the inhibition of aggregation was -12.3% (inactive). The values for the nuclei count in assay [2] and in assay [3] were 107% and 108%, respectively. The fluorescence slope in assay [4] was -0.426 (inactive). Moreover, the NADPH fluorescence slope in assay [5] was -2.2e-05 (inactive). Further, the slope in assay [6] is 0.00571 (inactive).
With `O=C(CN(Cc1cccs1)C(=O)CNS(=O)(=O)c1ccccc1)NCc1ccco1`, in assay [1], the cell count amounted to 473. Further, the inhibition in assay [1] is -4.2% (inactive); in assay [3], -65.9% (inactive); in assay [7] it was -8.34% (inactive); in assay [8], -2.97% (inactive). Also, in assay [2], the inhibition of aggregation was -5% (inactive). For the same molecule, the nuclei count worked out at 104% in assay [2] and 98.5% in assay [3]. Besides, the fluorescence slope in assay [4] was -0.594 (inactive). Moreover, in assay [5], the NADPH fluorescence slope was 3.8e-05 (inactive). The slope in assay [6] was 0.00631 (inactive).
As for `CN(C)S(=O)(=O)Nc1ccccc1C(N)=O`, the cell count in assay [1] was 425. Also, the inhibition in assay [1] is -9.8% (inactive); in assay [3], -21.7% (inactive); in assay [7] it was 15.1% (inactive); in assay [8], 11.7% (inactive). Besides, the inhibition of aggregation in assay [2] was -9.1% (inactive). Besides, the nuclei count in assay [2] came to 102%; in assay [3], 109%. Moreover, the fluorescence slope in assay [4] is -0.355 (inactive). The NADPH fluorescence slope in assay [5] is -3.8e-05 (inactive). The slope in assay [6] is 0.00484 (inactive).
Take `CC(C)Cc1n[nH]c(=O)[nH]1`: the cell count in assay [1] came out at 742. Also, the inhibition in assay [1] was -25.9% (inactive); in assay [3], -36.3% (inactive); in assay [7], -8.4% (inactive); in assay [8], 1.42% (inactive). The inhibition of aggregation in assay [2] is -10.2% (inactive). The nuclei count in assay [2] was found to be 113%; in assay [3], 120%. Moreover, in assay [4], the fluorescence slope is -0.543 (inactive). Moreover, the NADPH fluorescence slope in assay [5] is -3.9e-05 (inactive). In addition, the slope in assay [6] was 0.00544 (inactive).
With `COc1ccc(S(=O)(=O)Nc2ccc(S(=O)(=O)N3CCCCC3)cc2)cc1OC`, the cell count in assay [1] is 444. Moreover, the inhibition was -4.8% (inactive) in assay [1], -34.6% (inactive) in assay [3], 5.56% (inactive) in assay [7] and 29.1% (inactive) in assay [8]. Besides, in assay [2], the inhibition of aggregation was -3.5% (inactive). In addition, the values for the nuclei count in assay [2] and in assay [3] were 110% and 99.1%, respectively. Moreover, in assay [4], the fluorescence slope is -0.459 (inactive). The NADPH fluorescence slope in assay [5] is -4.3e-05 (inactive). Moreover, the slope in assay [6] is 0.00325 (inactive).
